# Measurements: PubChem BioAssay
# Activity calls are given as the source filed them.
# What was measured:
# [1] = system: Human papillomavirus type 1a protein E7 (residues 44-93); experiment: HPV1a E7 fragment binders on microarrays, primary screen, biochemical, small-molecule microarray, residues 44-93, 635 nm fluorescence (AID 1108); settings: small-molecule microarray binding, fluorescence 635 nm; higher = more signal;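 also: E7 fragment applied at 1 µg/mL in TBST for 1 h at 4 C; score combines spot fluorescence with its signal to noise ratio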
# [2] = modulators of HCV replicon luciferase signal, primary screen, HCV replication inhibitor project, Huh7 cells, luciferase reporter (AID 1109); settings: 48 h, higher = more signal;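 also: huh7 hepatoma cells harbouring a luciferase neomycin HCV replicon reporter; luciferase luminescence as measure of HCV replicon replication; test concentration not given here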
# [3] = molecular target: Left-right determination factor 2 (Homo sapiens) (UniProt O00292); experiment: LEFTY2 binders on small-molecule microarrays, primary screen, biochemical, small-molecule microarray, 635 nm fluorescence scan (AID 1110); settings: LEFTY2 binding, higher = more signal
# [4] = molecular target: Calmodulin-1 (Homo sapiens) (UniProt P0DP23); experiment: CALM1 binders on microarrays, EGTA buffer, profiling panel, biochemical, small-molecule microarray, Cy5-labelled CALM1 (AID 1111); settings: Cy5-CALM1 binding fluorescence, higher = more signal;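 also: labelled calmodulin applied in Tris saline Tween buffer holding calcium plus EGTA and DTT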
# [5] = molecular target: Calmodulin-1 (Homo sapiens) (UniProt P0DP23); experiment: calcium-bound CALM1 binders on microarrays, profiling panel, artefact control for SMM control-protein annotation, biochemical, small-molecule microarray, Cy5-labelled CALM1, plus calcium (AID 1112); settings: Cy5-CALM1 binding fluorescence, higher = more signal;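 also: score merges spot fluorescence with signal to noise from triplicate slides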
# [6] = small-molecule microarray binders of probe aWnt5a, primary screen, biochemical, biotinylated probe, 635/667 nm fluorescence (AID 1113); settings: higher = more signal;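 also: score merges 667 nm fluorescence intensity with signal-to-noise per printed feature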
# [7] = small-molecule microarray binders of probe aShh, primary screen, biochemical, biotinylated probe, 635/667 nm fluorescence (AID 1114); settings: higher = more signal;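 also: probe is biotin-labelled aShh protein from a stem cell growth factor screen; measures binding of labelled protein to compounds printed on the slide; score merges feature fluorescence at 667 nm with signal-to-noise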
# [8] = small-molecule microarray binders of probe aNog, primary screen, biochemical, biotinylated probe, 635/667 nm fluorescence (AID 1115); settings: higher = more signal;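 also: probe is biotinylated aNog protein used at 0.15 µg/mL for 1 h at 4 C; z-score combines 667 nm fluorescence of each spot with its signal to noise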
# [9] = molecular target: Torsin-1A-interacting protein 1 (Homo sapiens) (UniProt Q5JTV8); experiment: LAP1 binders from COS7 cell lysate, primary screen, small-molecule microarray, 635/667 nm fluorescence (AID 1116); settings: COS7-hLAP1 lysate binding, 635 nm fluorescence, higher = more signal
# [10] = molecular target: Alpha-bungarotoxin (Bungarus multicinctus) (UniProt P60615); experiment: alpha-bungarotoxin binders on microarray, profiling panel, artefact control for SMM control protein annotation, biochemical, small-molecule microarray, Alexa647 label, 635/667 nm fluorescence (AID 1117); settings: alpha-BTX-A647 binding fluorescence, higher = more signal
# [11] = molecular target: Albumin (Bos taurus) (UniProt P02769); experiment: bovine serum albumin binders on microarray, profiling panel, artefact control for SMM control protein annotation, biochemical, small-molecule microarray, Alexa647 label, 635/667 nm fluorescence (AID 1118); settings: BSA-A647 binding, fluorescence 635 nm, higher = more signal;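 also: score merges 667 nm emission intensity and signal-to-noise per printed compound spot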
# [12] = small-molecule microarray binders of probe aXIP, primary screen, biochemical, NeuroSMM set, 635/667 nm fluorescence (AID 1119); settings: higher = more signal, called active from +8 up or from −8 down;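 also: probe is the protein aXip251-270 applied at 1 µg/mL to compound-printed slides; binding of probe to printed compounds measured as 667 nm fluorescence plus signal to noise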
# [13] = small-molecule binders of probe aNOTCH3, primary screen, biochemical, small-molecule microarray, 635/667 nm fluorescence (AID 1120); settings: higher = more signal;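 also: probe is a biotin-tagged antibody raised against NOTCH3 rather than NOTCH3 protein; score merges spot fluorescence near 667 nm with spot signal to noise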
# [14] = small-molecule binders of probe aNOTCH2, primary screen, biochemical, small-molecule microarray, 635/667 nm fluorescence (AID 1121); settings: higher = more signal;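 also: score merges feature fluorescence read at 667 nm with its signal to noise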
# [15] = molecular target: Carbonic anhydrase 2 (Homo sapiens) (UniProt P00918); experiment: CAII small-molecule binders, profiling panel, biochemical, small-molecule microarray, Alexa647-labelled CAII (AID 1122); settings: CAII-A647 binding fluorescence, higher = more signal
# [16] = COS7 lysate on small-molecule microarray, probe aHis, 635 nm (AID 1123); settings: COS7 cell lysate, fluorescence, higher = more signal;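 also: z-score combines 667nm fluorescence intensity with signal-to-noise per printed compound spot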
# [17] = compound binding in COS7 lysate, probe aLAP1, primary screen, cell lysate, small-molecule microarray (AID 1124); settings: probe aLAP1, fluorescence, higher = more signal;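 also: lysate comes from COS7 cells expressing LAP1 and is applied at 0.3 µg/mL; score merges spot fluorescence near 667 nm with signal-to-noise over triplicate slides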
# [18] = system: Sam68 (KHDRBS1); experiment: Sam68 small-molecule binders, primary screen, biochemical, small-molecule microarray, 635 nm fluorescence (AID 1125); settings: small-molecule microarray binding, higher = more signal;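 also: score merges 667 nm channel intensity with signal to noise over triplicate slides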
# [19] = system: Chordin-like protein 2 (CHRDL2); experiment: CHRDL2 small-molecule binders, primary screen, biochemical, small-molecule microarray, 635 nm fluorescence (AID 1126); settings: small-molecule microarray binding, fluorescence 635 nm; higher = more signal;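 also: printed compound slides probed with Chrdl2 protein at 4 µg/mL for 1 h at 4 C; score merges 667 nm emission intensity with signal to noise over three replicate slides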
# [20] = molecular target: Concanavalin-A (Canavalia ensiformis) (UniProt P02866); experiment: ConA small-molecule binders, primary screen, artefact control for SMM control protein annotation, biochemical, small-molecule microarray, Alexa647 label, 635 nm (AID 1127); settings: ConA-A647 binding fluorescence, higher = more signal;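 also: z combines 667 nm emission intensity with signal-to-noise across three replicate slides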
# Sequence of Concanavalin-A (Canavalia ensiformis) (P02866 whole entry, looked up): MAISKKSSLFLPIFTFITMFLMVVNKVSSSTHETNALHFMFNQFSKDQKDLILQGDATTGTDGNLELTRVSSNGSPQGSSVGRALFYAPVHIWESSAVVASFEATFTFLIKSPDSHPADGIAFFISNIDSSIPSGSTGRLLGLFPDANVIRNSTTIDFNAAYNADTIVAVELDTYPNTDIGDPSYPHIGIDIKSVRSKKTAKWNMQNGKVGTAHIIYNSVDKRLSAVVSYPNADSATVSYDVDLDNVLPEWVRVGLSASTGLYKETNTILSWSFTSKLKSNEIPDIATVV
# Sequence of Alpha-bungarotoxin (Bungarus multicinctus) (P60615 whole entry, looked up): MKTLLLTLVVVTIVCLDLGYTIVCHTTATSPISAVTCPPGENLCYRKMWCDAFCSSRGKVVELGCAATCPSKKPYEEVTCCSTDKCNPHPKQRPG
# Sequence of Left-right determination factor 2 (Homo sapiens) (O00292 whole entry, looked up): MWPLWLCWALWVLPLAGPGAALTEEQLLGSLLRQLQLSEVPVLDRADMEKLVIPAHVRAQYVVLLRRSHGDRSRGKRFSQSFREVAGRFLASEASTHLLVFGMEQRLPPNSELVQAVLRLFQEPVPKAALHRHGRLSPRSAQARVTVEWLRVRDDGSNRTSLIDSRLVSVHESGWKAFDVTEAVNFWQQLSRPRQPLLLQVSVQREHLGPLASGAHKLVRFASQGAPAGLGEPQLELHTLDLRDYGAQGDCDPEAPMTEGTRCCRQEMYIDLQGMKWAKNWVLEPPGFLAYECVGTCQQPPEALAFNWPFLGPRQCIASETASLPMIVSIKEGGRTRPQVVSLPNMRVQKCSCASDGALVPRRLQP
# Sequence of Torsin-1A-interacting protein 1 (Homo sapiens) (Q5JTV8 whole entry, looked up): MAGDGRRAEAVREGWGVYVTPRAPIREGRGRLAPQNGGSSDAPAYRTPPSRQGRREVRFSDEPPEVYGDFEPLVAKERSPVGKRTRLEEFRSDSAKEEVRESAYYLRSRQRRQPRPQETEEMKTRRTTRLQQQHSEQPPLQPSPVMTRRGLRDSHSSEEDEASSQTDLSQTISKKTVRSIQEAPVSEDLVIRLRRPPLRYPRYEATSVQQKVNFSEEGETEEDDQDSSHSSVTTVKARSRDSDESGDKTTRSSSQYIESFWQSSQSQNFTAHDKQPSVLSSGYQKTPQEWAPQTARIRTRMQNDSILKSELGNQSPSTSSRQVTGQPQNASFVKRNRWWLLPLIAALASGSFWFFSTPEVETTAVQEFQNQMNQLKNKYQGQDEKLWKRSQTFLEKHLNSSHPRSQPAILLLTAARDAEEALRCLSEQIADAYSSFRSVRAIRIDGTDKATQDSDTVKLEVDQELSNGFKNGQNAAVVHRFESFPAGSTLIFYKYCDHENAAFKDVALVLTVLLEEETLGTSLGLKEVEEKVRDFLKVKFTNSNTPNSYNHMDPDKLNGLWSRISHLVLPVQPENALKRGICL
# Sequence of Albumin (Bos taurus) (P02769 whole entry, looked up): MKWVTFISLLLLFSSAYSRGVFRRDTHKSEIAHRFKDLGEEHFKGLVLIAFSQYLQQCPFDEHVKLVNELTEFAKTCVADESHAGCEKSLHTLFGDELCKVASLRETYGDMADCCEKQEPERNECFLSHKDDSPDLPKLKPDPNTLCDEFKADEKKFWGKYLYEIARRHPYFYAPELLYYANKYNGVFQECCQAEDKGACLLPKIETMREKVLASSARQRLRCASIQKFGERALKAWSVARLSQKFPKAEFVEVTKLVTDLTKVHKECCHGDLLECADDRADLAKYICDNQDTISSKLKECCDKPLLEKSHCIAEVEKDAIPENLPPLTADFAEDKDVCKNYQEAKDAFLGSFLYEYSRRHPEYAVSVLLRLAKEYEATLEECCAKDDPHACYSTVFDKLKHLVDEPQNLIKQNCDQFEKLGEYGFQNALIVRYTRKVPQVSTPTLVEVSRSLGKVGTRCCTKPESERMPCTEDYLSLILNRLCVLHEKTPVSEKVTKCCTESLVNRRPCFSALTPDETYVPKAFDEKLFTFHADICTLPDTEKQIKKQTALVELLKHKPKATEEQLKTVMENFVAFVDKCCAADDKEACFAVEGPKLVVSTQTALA
Structure (SMILES),composite z-score [1],z-score [2],composite z-score [3],composite z-score [4],composite z-score [5],composite z-score [6],composite z-score [7],composite z-score [8],composite z-score [9],composite z-score [10],composite z-score [11],composite Z-score [12],composite z-score [13],composite z-score [14],composite z-score [15],composite z-score [16],composite z-score [17],composite z-score [18],composite z-score [19],composite z-score [20]
Cc1ccc(S[C@]2(C(=O)NCCN3CCOCC3)CC(=O)N(C3CCCCC3)[C@@H]2c2ccc(CO)cc2I)cc1,1.46,-3.05,0.134,0.562,0.326,0.0214,0.23,-0.0098,1.37,1.23,0.81,0.918 (inactive),-0.101,-0.155,0.405,2.89,-0.006,1.27,0.138,1.11
CN(C)CCCCNC(=O)[C@H]1C[C@H]2C(=O)NCC(=O)N2[C@H]1c1cccc(OCCO)c1,-0.433,0.195,-0.443,0.0097,0.706,-0.0685,-0.285,-0.437,0.668,-0.115,-0.539,0.0388 (inactive),-0.179,-0.146,0.655,0.0949,-0.235,-0.705,0.281,-0.408
C=CCC(OC(C)=O)[C@@H]1[C@@H](N(Cc2cccc3ccccc23)C(=O)c2cccc3ccccc23)c2cc(OCCCO)ccc2N1C(=O)Cc1ccc2ccccc2c1 (stereo not given in full),0.281,0.108,-0.277,-0.603,-0.177,-0.0685,-0.138,0.255,0.0057,-0.424,-0.351,-0.745 (inactive),-0.128,-0.147,-0.272,-0.331,-0.397,-0.0418,0.295,-0.508
CC(C)CNC(=O)[C@@H]1c2ccccc2C(=O)N(Cc2ccccc2)[C@H]1c1ccc(CO)cc1,0.93,0.372,-1.35,-0.148,-0.202,-0.253,-0.1,0.127,0.936,-0.865,-0.159,-0.318 (inactive),-0.394,-0.122,0.83,1.63,1.35,0.293,-1.1,-0.102
CO[C@H]1O[C@H](CO)[C@@H](OC(=O)Nc2ccc(C(F)(F)F)cc2)[C@H](OC(=O)Nc2ccccc2-c2ccccc2)[C@@H]1OC(=O)Nc1ccccc1-c1ccccc1,1.3,-2.79,0.523,2.2,0.383,0.0181,0.199,0.977,1.47,2.18,0.816,0.0336 (inactive),0.387,-0.0496,0.647,2.21,0.818,1.29,0.102,1.15
CN(C)CCCCNC(=O)[C@H]1C[C@H]2C(=O)N[C@@H](Cc3ccccc3)C(=O)N2[C@H]1c1cccc(OCCO)c1,-1.49,-0.251,0.0071,-0.545,0.0005,-0.217,0.251,-0.338,0.0886,0.336,-0.598,-0.162 (inactive),-0.199,-0.117,0.627,-0.185,-0.507,-1.16,0.739,0.696
O=c1cccc(-c2ccccc2C(F)(F)F)o1,-0.438,-0.445,-0.747,-0.294,0.243,0.421,0.417,1.08,-0.211,-0.678,0.747,0.3 (inactive),0.583,0.581,0.354,0.491,-0.148,-0.519,-0.223,-0.407
COc1ccc(NN2C(C(O)c3cc(C(F)(F)F)cc(C(F)(F)F)c3)C=CC3C(=O)N(C4CCCCC4)C(=O)C32)cc1 (stereo not given),0.258,-1.79,-0.0774,1.66,0.0635,0.485,0.611,1.82,1.06,0.698,0.771,-0.0097 (inactive),1.02,0.659,0.589,1.5,0.219,1.07,0.0186,1.04
CCOC(=O)C[C@H]1[C@H](OC(=O)c2cc3ccccc3oc2=O)[C@@H](NC(=O)C2CCCCC2)c2cc(OCCCO)ccc2N1C(=O)Cc1ccc(OC)cc1,0.612,-0.938,0.304,0.126,-0.182,0.0633,0.42,0.23,0.404,0.25,0.259,0.127 (inactive),1.41,-0.0111,0.51,0.988,0.319,0.736,0.328,-0.146
CC(C)CNC(=O)[C@@]1(C)c2ccccc2C(=O)N(Cc2cc(F)cc(C(F)(F)F)c2)[C@H]1c1ccc(CO)cc1,1.35,-0.732,0.0867,0.0765,0.0987,-0.17,0.0639,0.341,1.98,0.884,0.621,-0.17 (inactive),-0.0044,-0.046,0.284,1.2,0.615,1.17,0.443,0.771
COc1ccc(C#Cc2ccc3c(c2)[C@]2(C(=O)N3)[C@H](c3ccc(OCCO)cc3)N3[C@H](c4ccccc4)[C@H](c4ccccc4)OC(=O)[C@H]3[C@@H]2C(=O)O)cc1,1.46,-1.3,0.362,-0.17,-0.893,-0.0028,-0.0999,1.81,0.523,0.485,-0.0067,-0.221 (inactive),1.18,-0.0907,0.653,3.18,0.811,1.3,0.234,0.761
C=CCC(OC(C)=O)[C@@H]1[C@@H](N(Cc2ccc(-c3cccc(C(F)(F)F)c3)o2)C(=O)Cc2ccc(F)cc2)c2cc(OCCCO)ccc2N1C(=O)c1ccc2ccccc2n1 (stereo not given in full),-0.848,-0.937,-0.0009,-0.297,0.195,-0.0462,-0.185,-0.172,0.0265,-0.124,0.671,0.272 (inactive),0.228,-0.0664,-0.0261,0.27,-0.0949,0.388,0.353,-2.02
CCCCC=C[C@@H](NC(=O)c1ccc(C(F)(F)F)cc1)c1ccccc1,-0.297,-0.887,-0.636,-0.0968,0.382,-0.134,0.0022,0.278,-0.946,-1.07,-0.81,0.734 (inactive),-0.165,-0.125,-0.273,0.0379,-0.0554,-0.0265,-0.94,-0.792
CC(C)(C)OC(=O)CC[C@]1(C(N)=O)N=C(c2ccc(OCCCO)cc2)O[C@H]1c1ccccc1CN=[N+]=[N-],0.6,1.46,-0.63,2.67,1.73,-0.096,0.84,-0.143,2.26,1.46,0.712,0.523 (inactive),0.761,0.234,0.981,3.63,0.666,1.33,-0.894,0.831
O=C1C2C=CC(C(O)c3cccs3)N(Nc3ccccc3)C2C(=O)N1c1ccccc1 (stereo not given),0.407,-1.09,0.253,0.297,-0.971,0.0135,0.0469,0.371,0.403,0.38,0.21,0.353 (inactive),0.0864,-0.0731,0.787,-0.0142,-0.646,-0.0232,0.568,0.0148
COC(=O)C(CC#Cc1ccc2c(c1)[C@]1(C(=O)N2)[C@H](c2ccc(O)cc2)N2[C@H](c3ccccc3)[C@H](c3ccccc3)OC(=O)[C@H]2[C@@H]1C(=O)N1CCc2cc(OC)c(OC)cc2C1)C(=O)OC,0.85,-0.163,0.737,0.267,-0.521,0.324,0.383,-0.23,1.25,1.55,-0.1,0.33 (inactive),0.0032,-0.125,0.366,1.72,1.05,1.32,0.64,1.12
